# Measured values published in the supplement of paper PMC7366291.
# Where a name gives a salt, the structure may show the parent alone. ± gives the standard deviation.
# Test system: Danio rerio Tg(wt1b:EGFP) embryo, pronephros
# Experiment: glomerular separation, fold change vs DMSO control; higher = glomeruli further apart (abnormal)
# Settings: 25 µM; exposure: 24-48 hpf
# Method in brief: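 In HEPES-buffered E3 with 0.003% PTU and 0.5% DMSO, dechorionated Tg(wt1b:EGFP) zebrafish embryos were exposed to 25 μM compound from 24 to 48 hpf at 28.5°C. Pronephroi were then imaged dorsally at 470 nm in 10 z-slices, in 96-well plates filled with agarose. On maximum projections, a Fiji macro turned 16 manually placed reference points into distances and angles, and values more than 2 SD from the feature mean were excluded. Features are fold changes relative to the mean of DMSO-treated embryos from the same day.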
row,Compound,glomerular separation
1,NS(=O)(=O)Cc1noc2ccccc12 [Zonisamide],0.805 ± 0.15
2,CCN1CC(CCN2CCOCC2)C(c2ccccc2)(c2ccccc2)C1=O (stereo not given) [Doxapram hydrochloride],0.953 ± 0.32
3,CC(C)[N+](C)(CCOC(=O)C1c2ccccc2Oc2ccccc21)C(C)C [Propantheline bromide],1.29 ± 0.47
4,Nc1nc2n[nH]nc2c(=O)[nH]1 [Azaguanine-8],0.905 ± 0.36
5,CCOC(=O)c1ccc(OC(=O)CCCCCNC(=N)N)cc1 [Gabexate mesilate],0.986 ± 0.37
6,CN(C)[C@@H]1C(O)=C(C(N)=O)C(=O)[C@@]2(O)C(O)=C3C(=O)c4c(O)cccc4[C@@](C)(O)[C@H]3[C@H](O)[C@@H]12 [Oxytetracycline dihydrate],1.22 ± 0.44
7,CCC(C)(CN(C)C)OC(=O)c1ccccc1 (stereo not given) [Amyleine hydrochloride],1.1 ± 0.77
8,CCN1CCC[C@H]1CNC(=O)c1c(OC)ccc(Br)c1OC [Remoxipride Hydrochloride],0.777 ± 0.38
9,CN(C)c1cc(NC(=O)CNC(C)(C)C)c(O)c2c1C[C@H]1C[C@H]3[C@H](N(C)C)C(O)=C(C(N)=O)C(=O)[C@@]3(O)C(O)=C1C2=O [Tigecycline],0.759 ± 0.22
10,CC(C)N1CCN(c2ccc(OCC3COC(Cn4cncn4)(c4ccc(Cl)cc4Cl)O3)cc2)CC1 (stereo not given) [Terconazole],0.864 ± 0.17
11,CCCCNc1cc(C(=O)O)cc(S(N)(=O)=O)c1Oc1ccccc1 [Bumetanide],1.41 ± 0.43
12,COC(=O)[C@H]1[C@H]2C[C@@H]3c4[nH]c5cc(OC)ccc5c4CCN3C[C@H]2C[C@@H](OC(=O)c2cc(OC)c(OC)c(OC)c2)[C@@H]1OC [Reserpine],0.705 ± 0.29
13,CCCCOc1ccc(OCCCN2CCOCC2)cc1 [Pramoxine hydrochloride],0.962 ± 0.26
14,CC#C[C@]1(O)CC[C@H]2[C@@H]3CCC4=CC(=O)CCC4=C3[C@@H](c3ccc(N(C)C)cc3)C[C@@]21C [Mifepristone],0.949 ± 0.33
15,CCCCCCNC(=O)n1cc(F)c(=O)[nH]c1=O [Carmofur],8.71 ± 3.1
16,C#C[C@]1(O)CC[C@H]2[C@@H]3CCC4=CC(=O)CC[C@@H]4[C@H]3CC[C@@]21C [Norethindrone],0.967 ± 0.35
17,CCOC(=O)O[C@]1(C(=O)OCCl)CC[C@H]2[C@@H]3CCC4=CC(=O)C=C[C@]4(C)[C@H]3[C@@H](O)C[C@@]21C [Loteprednol etabonate],1.27 ± 0.56
18,NC(=O)c1cccnc1 [Nicotinamide],1 ± 0.22
19,Nc1cc(C(Cl)=C(Cl)Cl)c(S(N)(=O)=O)cc1S(N)(=O)=O [Clorsulon],0.798 ± 0.23
20,CCCCc1cc2ccccc2c(OCCN(C)C)n1 [Dimethisoquin hydrochloride],0.777 ± 0.2

row,Compound,glomerular separation
1,CN1CCN(c2c(F)cc3c(=O)c(C(=O)O)cn(CCF)c3c2F)CC1 [Fleroxacin],0.566 ± 0.3
2,CCN(CC)CCOC(=O)C(Cc1cccc2ccccc12)CC1CCCO1 (stereo not given) [Nafronyl oxalate],1.2 ± 0.63
3,CCCC(C(=O)OCCN(CC)CC)(c1ccccc1)c1ccccc1 [Proadifen hydrochloride],0.771 ± 0.16
4,O=C(O)CCC(=O)Nc1ccc(S(=O)(=O)Nc2nccs2)cc1 [Succinylsulfathiazole],0.974 ± 0.39
5,NC[C@H]1CC[C@H](C(=O)O)CC1 [Tranexamic acid],0.901 ± 0.18
6,NS(=O)(=O)c1cc(C2(O)NC(=O)c3ccccc32)ccc1Cl (stereo not given) [Chlorthalidone],1.04 ± 0.23
7,O=C1CC2(CCCC2)CC(=O)N1CCCCN1CCN(c2ncccn2)CC1 [Buspirone hydrochloride],0.901 ± 0.35
8,C[N+](C)(C)CCOC(N)=O [Carbachol],0.868 ± 0.25
9,Nc1nc(=O)[nH]cc1F [Flucytosine],0.784 ± 0.38
10,C=C(CC)C(=O)c1ccc(OCC(=O)O)c(Cl)c1Cl [Ethacrynic acid],1.05 ± 0.28
11,COc1ccc2c3c1O[C@H]1C[C@@H](O)C=C[C@@]31CCN(C)C2 [Galanthamine hydrobromide],1.08 ± 0.38
12,CN1CCC(=C2c3ccccc3Sc3ccccc32)CC1 [Pimethixene maleate],1.32 ± 0.41
13,O=C1C(O)=C([C@H]2CC[C@H](c3ccc(Cl)cc3)CC2)C(=O)c2ccccc21 [Atovaquone],1.05 ± 0.35
14,CC(C)(C)NC[C@H](O)COc1cccc2c1CCCC2=O [(-) -Levobunolol hydrochloride],0.705 ± 0.17
15,COc1nc(C)nc(Cl)c1NC1=NCCN1 [Moxonidine],1.07 ± 0.47
16,C[N+]1(CCCCC[N+]2(C)CCCC2)CCCC1 [Pentolinium bitartrate],1.28 ± 0.5
17,C#C[C@]1(O)CC[C@H]2[C@@H]3[C@H](C)CC4=C(CCC(=O)C4)[C@H]3CC[C@@]21C [Tibolone],0.915 ± 0.4
18,N[C@@H]1CONC1=O [D-cycloserine],0.796 ± 0.24
19,CN(C)c1nc(N(C)C)nc(N(C)C)n1 [Altretamine],0.998 ± 0.46
20,CN1CCN(C(c2ccccc2)c2ccc(Cl)cc2)CC1 (stereo not given) [Chlorcyclizine hydrochloride],1.13 ± 0.62
